# SARS PLpro yeast: SARS-CoV PLP inhibition in yeast; 0.19% of 330,000 active; S. cerevisiae expressing SARS-CoV PLpro, growth rescue; Potency, µM (top dose mostly 32.9 µM), inactives show at the top dose activity, positive = growth rescue, actives largely listed as activators; calls by dose curve; further: 0% is about no effect; nearly all actives have a fitted effect of over 55% in size
# Pf growth 96h: P. falciparum growth inhibition at 96 hour, primary screen for plastid delayed-death inhibitors; 6.9% of 320,000 active; AID 504834; Potency, µM (titrated, usually from 28.7 µM), without a hit: at the top dose activity change, negative = inhibition, hits mostly inhibitors; P. falciparum luciferase reporter growth, 96 h; further: on the % scale 0 is the no-effect control and ±100 the full control effect
#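 Plates of compound plus infected erythrocytes (2% hematocrit, 0.05% parasitemia final) incubate 96 hours, 37 C, 5% CO2. Detection reagent added; reduced luminescence from the parasites' luciferase reporter flags inhibition.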
# Pf growth 48h: P. falciparum growth inhibition at 48 hours (one generation). P. falciparum luciferase growth in erythrocytes, 48 h. Potency, µM (highest dose often 28.7 µM), inactives show at the top dose activity change, negative = inhibition, usual class: inhibitors. 5.9% of 310,000 active; further: on the % scale 0 is the no-effect control and ±100 the full control effect
#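 Firefly luciferase activity from engineered P. falciparum reports growth; inhibitors lower the luminescent signal. Cultures contained 2% hematocrit erythrocytes at 0.1% final parasitemia.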
# Sm TGR inh: inhibitors of Schistosoma mansoni thioredoxin glutathione reductase. Q962Y6. purified TGR, DTNB reduction, TNB absorbance 405 nm. Potency, µM (highest dose often 114 µM), for the others: top-dose activity change, negative = inhibition, usual class: inhibitors. 3% of 360,000 active; further: on the % scale 0 is the no-effect control and ±100 the full control effect; nearly all actives have a fitted effect of over 60% in size
#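 First, TGR (20 nM dispensed) and NADPH were mixed with compound. Second, a 15 min room-temperature incubation followed. Third, further NADPH and then DTNB were added to start the reaction. Finally, TNB absorbance was monitored kinetically.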
# * hit, by the source's call; ? = inconclusive; . = not tested or not shown. Rows were chosen to be rich in hits. Some 12% of all compounds tested hit in one or more screens of this group. Unless noted, the call rests on the fitted dose curve; in most records, active means well fitted curve in the direction sought with a large enough effect; inconclusive means small, poorly fitted or top-dose-only effect, or another doubt; inactive means no such curve, though single readings can be large; an effect the other way counts as inactive or inconclusive. Potency means the concentration at half of the fitted maximal effect.
SMILES,SARS PLpro yeast,Pf growth 96h,Pf growth 48h,Sm TGR inh
CCN(CC)S(=O)(=O)c1ccc(N2CCN(c3cccc(OC)c3)CC2)c([N+](=O)[O-])c1,-8%,9.3µM*,?,-7%
COc1cc(/C=C/C(=O)OCC(=O)N2CC(=O)Nc3ccccc32)ccc1O,0%,?,?,45µM*
COC(=O)c1ccc(Cn2cc([N+](=O)[O-])cn2)cc1,0%,-3%,20%,0%
Cc1cccc2c(=O)c(C(=O)NCCc3ccccc3)c[nH]c12,3%,4.7µM*,21%,8%
COc1ccccc1NC(=O)C(C)OC(=O)CCSc1ccc(F)cc1 (stereo not drawn),3%,-3%,-14%,0%
COc1cc(CNCCCN2CCOCC2)c(Br)cc1OCC(=O)Nc1ccccc1C,-1%,?,10µM*,-26%
Cc1cc(OCC(=O)N2CCC(O)CC2)c2c(C)cc(=O)oc2c1,2%,?,2%,-1%
O=C(CSc1ccc(-c2ccccc2)nn1)NC1CCCC1,12%,29%,0%,-24%
COc1ccc(NC(=O)c2c(-c3c(Cl)cccc3Cl)noc2C)cn1,-3%,-7%,?,5%
Cc1ccc(-c2csc3nc(C)n(-n4c(C)ccc4C)c(=O)c23)o1,-8%,?,-25%,6.3µM*
COC(=O)CCCC1=CC2=C(c3ccccc3)C(=O)C(C)(OC(=O)C3CCCC3)C(=O)C2=CN1Cc1ccco1 (stereo not drawn),1%,12µM*,?,22µM*
CCC(C(=O)Nc1ccccc1Cl)n1nc(C)c2c(C)n(-c3ccccc3)nc2c1=O (stereo not drawn),-1%,39%,?,2%
CC(=O)c1cccc(NC(=O)C2CCCCC2)c1,1%,1.5µM*,8%,0%
CCS(=O)(=O)C1=NN2C(=N)/C(=C\c3ccc(OS(=O)(=O)c4ccccc4)cc3)C(=O)N=C2S1,23%,?,6%,45µM*
CCC(Sc1ccccc1C(=O)O)C(=O)O (stereo not drawn),-7%,.,.,2%
CCC1(c2ccccc2)NC(=O)N(CC(=O)NNC(=O)COc2ccc(Cl)cc2C)C1=O (stereo not drawn),-2%,-9%,?,-5%
CCn1cc(C(=O)N[C@@H](CCSC)C(=O)NCCCO)c(=O)c2cc3c(cc21)OCO3,2%,?,?,4%
CN(C(=O)Cn1c(=O)n(Cc2ccc(C(=O)NCc3ccc4c(c3)OCO4)cc2)c(=O)c2ccccc21)c1ccccc1,.,.,.,0%
CC1CCCCN1C(=O)c1cc2nc(-c3ccccc3)cc(-c3ccccc3)n2n1 (stereo not drawn),-38%,?,8.3µM*,-5%
C[C@@H]1CC=C[C@H]2[C@H]1C(=O)N(Cc1ccccc1)[C@H]2c1ccc(C(F)(F)F)cc1,-16%,?,?,?
Cc1ccc(S(=O)(=O)CC(=O)N2CCCCCC2)cc1,1%,?,14%,-31%
CCOC(=O)C1CCN(C(=O)CSc2cc(=O)n(CC)c3ccccc23)CC1,-2%,0.0033µM*,-28%,11%
O=C(CSC1=Nc2ccccc2C2=NC(Cc3ccccc3)C(=O)N12)Nc1cccc(Cl)c1 (stereo not drawn),.,.,.,1%
Cc1ccc(Cl)cc1N1CCN(C(=O)C2CCN(S(=O)(=O)c3cnc[nH]3)CC2)CC1,2%,2.6µM*,-6%,1%
CCOC(=O)c1cn(CC)c2ccc(Br)cc2c1=O,11%,12µM*,5.2µM*,2%
SMILES,SARS PLpro yeast,Pf growth 96h,Pf growth 48h,Sm TGR inh
COc1cc2cc(CN(Cc3cccnc3)C(=O)Nc3ccccc3F)c(=O)[nH]c2cc1OC,1%,22%,7.4µM*,11%
Cc1ccc(S(=O)(=O)N2CCN(C(=O)CC(C)n3nc(C)c(Cl)c3C)CC2)cc1C (stereo not drawn),0%,12µM*,?,0%
O=C(C1=C[C@@H]2[C@H]3C(=O)N(c4ccccc4)C(=O)[C@H]3[C@@H](C(=O)c3ccc(Cl)cc3)N2C=C1)c1ccccc1,-2%,?,?,14µM*
CCCOc1ccc(C(=O)N2CCN(c3ccc(NC(=O)CC)cc3Cl)CC2)cc1,-17%,-4%,6.6µM*,0%
CC1CCCN(C(=O)CN2C(=O)C(C)Oc3ccccc32)C1 (stereo not drawn),9%,11%,-4%,30%
CC(=O)N1CCN(c2ccc(NC(=O)c3ccco3)cc2Cl)CC1,?,?,38%,?
COc1cccc(C(=O)Nc2ccc3nc(SCC(=O)N4CCc5ccccc54)sc3c2)c1,.,.,.,2%
CN(C)CCNC(=O)C(=O)Nc1ccc2c(c1)N(S(=O)(=O)c1cccs1)CCC2,0%,13µM*,?,-9%
O=C(CS(=O)(=O)c1cccc2nsnc12)Nc1ccc(F)cc1,.,.,.,0%
COc1cc(NC(=O)CSc2ncc(S(=O)(=O)c3ccc(Br)cc3)c(=O)[nH]2)cc(OC)c1,.,.,.,-9%
O=C(O)c1ccc2c(c1)C(=O)N([C@]1(C(=O)O)CC1c1ccccc1)C2=O (stereo partly drawn),-13%,19%,-19%,2%
O=C(O)[C@@H]1C[C@H]1[C@@H](NP(=O)(c1ccccc1)c1ccccc1)c1ccccc1,18%,-10%,4%,-2%
O=C(NC1CCCCCC1)c1cc(S(=O)(=O)N2CCOCC2)ccc1N1CCCCC1,-2%,6.6µM*,?,6%
O=C(CC1SC(N2CCCC2)=NC1=O)Nc1ccc(C(=O)NCCOc2ccccc2F)cc1 (stereo not drawn),-3%,?,6%,-1%
O=C(COC(=O)C1CCC1)NCc1ccc(F)cc1,2%,10%,-5%,?
Cc1ccc(S(=O)Cc2ccc(C(=O)N3CCN(C(=O)c4ccco4)CC3)o2)cc1 (stereo not drawn),?,?,10%,?
CNc1oc(-c2ccccc2F)nc1S(=O)(=O)c1ccc(C)cc1,-6%,?,0%,14µM*
CCn1c(/C=C2/C(=O)N(C)c3ccccc32)nc2ccccc2c1=O,0%,-17%,?,6%
Cc1cc2cc(CN(CCN3CCOCC3)C(=O)Nc3ccccc3F)c(=O)[nH]c2cc1C,3%,.,9.3µM*,-29%
O=C(NC(=S)NC(=O)c1ccccc1F)c1ccccc1F,-56%,3%,45%,2.8µM*
Cc1c(Cl)cccc1N1C(=O)CC(N(O)c2ccccc2)C1=O (stereo not drawn),0%,.,13%,13µM*
COc1cc([N+](=O)[O-])ccc1NC(=O)CC1SC(=Nc2ccc(F)cc2)N(CCC2=CCCCC2)C1=O (stereo not drawn),13%,1.9µM*,?,-35%
COc1cccc(-c2nnc3n(Cc4ccccc4Cl)c(=O)c4ccccc4n23)c1O,.,.,.,3%
COc1ccc(Br)cc1CNCc1c(C(=O)O)c(C)n(Cc2ccccc2C)c1C,.,.,.,-11%
NC(=O)c1ccc(N=Cc2ccc([N+](=O)[O-])s2)cc1,-61%,-2%,-15%,14µM*
